The subject of one assay is HaCat. Briefly: Cytotoxic Profiling of Annotated Libraries Using Quantitative High-Throughput Screening (AID 1296008). Note: nearly all actives have a fitted effect of over 60% in size. As to conditions: Five cell lines viability, CellTiter-Glo ATP luminescence, 48-72 h; max response: stronger effect = lower value. In outline:
(§1)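 Compounds were pin-transferred onto cells and incubated 48 or 72 hr at 37 degree Celsius, 95% humidity. CellTiter-Glo was added, plates sat 10 min at room temperature, then ATP-coupled luminescence was imaged as the viability read-out.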
Background: ATP-based viability assays read luminescence as a measure of living cells.

The next assay relates to KB-3-1. Described as above. Conditions: Five cell lines viability, CellTiter-Glo ATP luminescence, 48-72 h; max response: stronger effect = lower value. In outline: as §1
Another assay concerns NIH3T3. The assay is described as above. As to conditions: Five cell lines viability, CellTiter-Glo ATP luminescence, 48-72 h; max response: stronger effect = lower value. In outline: as §1
A further assay relates to UISO. Briefly: qHTS assay to identify novel small-molecules to repurpose for Merkel cell carcinoma treatment (AID 1296009). Note: nearly all actives have a fitted effect of over 60% in size. Conditions: MCC and control cell lines, CellTiter-Glo viability, 72 h; series mostly up to 46 µM. In outline:
(§2)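 qHTS format: cells treated with library compounds in DMSO across 8 (NPC) or 11 (MIPE) concentrations. Readout after 72 hr at 37 degree celsius was CellTiter-Glo luminescence.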
(Quantitative high-throughput screening tests each substance at several concentrations.)

The next assay concerns WaGa. The description is as above. Conditions: MCC and control cell lines, CellTiter-Glo viability, 72 h; series mostly up to 46 µM. In outline:
as §2

For another assay, the system named is CASKI. Kind of assay: Primary qHTS to identify gynecologic anti-cancer compounds using libraries of approved drugs and bioactive compounds (AID 1345084). Note: nearly all actives have a fitted effect of over 55% in size. As to conditions: Gynecologic cancer cell panel viability, ATPlite luminescence, 48 h; series mostly up to 57.5 µM. In outline:
(§3)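 Cells, 1,000 per well, plated 16 h, then exposed 48 h at 37 C to compounds. Viability by ATPlite luminescence after 15 min at room temperature.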

The subject of another assay is JEG-3. The description is as above. Conditions: Gynecologic cancer cell panel viability, ATPlite luminescence, 48 h; series mostly up to 57.5 µM. In outline:
as §3

Another assay concerns MCC-26. Kind of assay: qHTS assay to identify novel small-molecules to repurpose for Merkel cell carcinoma treatment (AID 1296009). Note: nearly all actives have a fitted effect of over 60% in size. Conditions: MCC and control cell lines, CellTiter-Glo viability, 72 h; series mostly up to 46 µM. In a few lines:
as §2

Another assay deals with MKL-1. The description is as above. Conditions: MCC and control cell lines, CellTiter-Glo viability, 72 h; series mostly up to 46 µM. In outline: as §2
In the next assay the test system is MKL-2. The assay is described as above. Conditions: MCC and control cell lines, CellTiter-Glo viability, 72 h; series mostly up to 46 µM. In outline:
as §2

A further assay relates to Es-2. Kind of assay: Primary qHTS to identify gynecologic anti-cancer compounds using libraries of approved drugs and bioactive compounds (AID 1345084). Note: nearly all actives have a fitted effect of over 55% in size. As to conditions: Gynecologic cancer cell panel viability, ATPlite luminescence, 48 h; series mostly up to 57.5 µM. In outline:
as §3

The next assay concerns HeLa. Described as above. As to conditions: Gynecologic cancer cell panel viability, ATPlite luminescence, 48 h; series mostly up to 57.5 µM. In outline:
as §3

Another assay relates to Hek293T. Described as above. As to conditions: Gynecologic cancer cell panel viability, ATPlite luminescence, 48 h, control line for the selectivity index; series mostly up to 57.5 µM. In outline: as §3
Another assay concerns C33A. Described as above. Conditions: Gynecologic cancer cell panel viability, ATPlite luminescence, 48 h; series mostly up to 57.5 µM. In outline: as §3
The subject of a further assay is OV90. The assay is described as above. Conditions: Gynecologic cancer cell panel viability, ATPlite luminescence, 48 h; series mostly up to 57.5 µM. In outline: as §3

Here are results for 12 compounds from PubChem BioAssay (NCATS).

“And” between values parts separate entries of the source, which are not always exact repeats. Equal entries are not always repeated. Results filed as inconclusive are left out. A number with no mark means an inactive call. The source made the active and inactive calls. Calls come from the whole dose curve; as a rule, active = well fitted curve in the direction sought with a large enough effect; inconclusive = small, poorly fitted or top-dose-only effect, or another doubt; inactive = no such curve, though single readings can be large; an effect the other way counts as inactive or inconclusive.
% is set by controls: 0 for no effect and ±100 for the full control effect; potency is the fitted concentration of half-maximal effect.

Turning to `CC(C)(C)c1cnc(CSc2cnc(NC(=O)C3CCNCC3)s2)o1`, the Potency was 1.32 µM (active) in the assay with HaCat, 0.332 µM (active) in the assay with KB-3-1, 3.32 µM (active) in the assay with NIH3T3 and 0.743 µM (active) in the assay on UISO.
As for `Cn1cc(-c2[nH]c3cc(NC(=O)[C@H](N)C4CCCCC4)cc4c3c2C=NNC4=O)cn1`, in the assay on HaCat, the max response was -8.38%. Further, the Potency with KB-3-1 was 5.9 µM (active) and 4.11 µM (active); in the assay on NIH3T3, 14.8 µM (active); with UISO, 0.418 µM (active); in the assay on WaGa it was 2.64 µM (active). The Potency result with CASKI and with JEG-3 was “inactive” each time.
In the case of `CCS(=O)(=O)c1cccc(-c2cc(C(=O)NC3CCN(C)CC3)c(C)c3[nH]c4ncc(C)cc4c23)c1`, the Potency with HaCat is 4.18 µM (active) and 1.61 µM (active); in the assay with KB-3-1 it was 1.18 µM (active) and 904 nM (active); in the assay on NIH3T3, 10.5 µM (active) and 5.7 µM (active); in the assay with MCC-26 it was 4.69 µM (active); in the assay on MKL-1, 0.132 µM (active); with MKL-2, 8.33 µM (active). The Potency is 2.35 µM (active) with UISO; 2.82 µM (active) with CASKI; 12.6 µM (active) in the assay with Es-2; 1.58 µM (active) in the assay with HeLa; 12.6 µM (active) with Hek293T; 8.91 µM (active) in the assay on JEG-3.
As to `Cc1nc2ccc(CN(C)c3ccc(C(=O)N[C@@H](CCC(=O)O)C(=O)O)s3)cc2c(=O)[nH]1`, the Potency in the assay on HaCat is 0.0332 µM (active); in the assay on NIH3T3, 0.119 µM (active); with WaGa, 0.0833 µM (active); in the assay on JEG-3 it was 0.631 µM (active). Further, in the assay on KB-3-1, the max response was 1.14%. The Potency entry with MCC-26, in the assay with MKL-2, in the assay on C33A, in the assay with CASKI and in the assay on Hek293T was “inactive” throughout.
As to `C[C@]1(CO)CN(c2cc(C(=O)Nc3ccc4c(c3)-c3c(c(C(N)=O)nn3-c3ccc(F)cc3)CC4)c(Cl)cn2)C[C@@]1(C)CO`, the Potency was 13.2 µM (active) in the assay on HaCat, 9.35 µM (active) in the assay on UISO and 18.7 µM (active) with WaGa. Further, the results for the max response with KB-3-1 and in the assay with NIH3T3 were -15.8% and -26%, respectively. The Potency entry in the assay with HeLa, in the assay with Hek293T, in the assay with JEG-3 and with OV90 was “inactive” throughout.
`COc1cc2nccc(Oc3ccc(NC(=O)C4(C(=O)Nc5ccc(F)cc5)CC4)cc3)c2cc1OC`: the Potency is 16.6 µM (active) and 25.9 µM (active) with HaCat; 23.5 µM (active) with KB-3-1; 332 nM (active) and 1.64 µM (active) in the assay with NIH3T3; 2.96 µM (active) with MKL-1; 2.09 µM (active) in the assay on WaGa; 11.2 µM (active) in the assay with JEG-3. Moreover, the Potency entry in the assay on Es-2, in the assay with HeLa and with Hek293T was “inactive” each time.
On to `O=C(Nc1ncc(-c2cc(C(F)F)nn2-c2c(Cl)cccc2Cl)s1)C1CC1`, for which the max response with HaCat was -7.36% and -20.3%. Also, the Potency in the assay on KB-3-1 is 590 nM (active) and 820 nM (active); in the assay on NIH3T3 it was 1.18 µM (active) and 1.46 µM (active); with Es-2 it was 3.16 µM (active); with HeLa, 2.51 µM (active).
As for `COc1ccc(C(=O)CC2(O)C(=O)Nc3c(Cl)ccc(Cl)c32)cc1` (centres undefined), the Potency was 4.11 µM (active) in the assay on HaCat; 3.72 µM (active) and 5.17 µM (active) in the assay on KB-3-1; 9.35 µM (active) and 2.91 µM (active) with NIH3T3; 5.26 µM (active) in the assay on UISO; 14.1 µM (active) in the assay on HeLa. The Potency result in the assay with C33A and in the assay on OV90 was “inactive” each time.
Turning to `O=C(c1ccc(Nc2nccc(-c3cc4ccccc4s3)n2)cc1)N1CCC(N2CCCC2)CC1`, the Potency with HaCat was 23.5 µM (active); in the assay on KB-3-1, 9.35 µM (active); in the assay with NIH3T3, 26.4 µM (active) and 23.1 µM (active); in the assay on UISO, 18.7 µM (active). The Potency result with C33A, in the assay on CASKI, in the assay with Es-2, in the assay on HeLa, with Hek293T and in the assay on JEG-3 was “inactive” in each case. Also, the Potency result in the assay with OV90 was “inactive”.
For `COc1cc2c(cc1-c1c(C)noc1C)ncc1[nH]c(=O)n([C@H](C)c3ccccn3)c12`, in the assay on HaCat, the max response is -12.8%. Also, the Potency was 16.6 µM (active) in the assay on KB-3-1; 20.9 µM (active) in the assay with NIH3T3; 23.5 µM (active) with MCC-26; 18.7 µM (active) in the assay on MKL-1; 2.64 µM (active) in the assay on MKL-2; 14.8 µM (active) in the assay on UISO. Further, the Potency with WaGa is 5.9 µM (active); in the assay with CASKI, 3.98 µM (active); with JEG-3 it was 12.6 µM (active). The Potency result with C33A and in the assay with Hek293T was “inactive” each time.
Consider `COCCOc1ccc2c(c1)ncn2-c1ccc2cccc(N3CCC(N)CC3)c2n1`, for which the Potency is 18.7 µM (active) and 16.4 µM (active) in the assay with HaCat; 16.6 µM (active) and 11.6 µM (active) with KB-3-1; 1.48 µM (active) in the assay with NIH3T3; 20.9 µM (active) with MKL-1; 26.4 µM (active) with UISO; 20.9 µM (active) with WaGa. Further, the figures for the Potency in the assay on Es-2 and in the assay with JEG-3 were 28.2 µM (active) and 17.8 µM (active), respectively.
`COc1ccc(F)c(F)c1C(=O)c1cnc(NC2CCN(S(C)(=O)=O)CC2)nc1N`: the Potency in the assay with HaCat was 10.5 µM (active) and 5.17 µM (active); with KB-3-1, 3.32 µM (active) and 4.11 µM (active); in the assay on NIH3T3, 2.09 µM (active) and 3.26 µM (active); in the assay on MKL-2 it was 11.8 µM (active); with UISO, 2.96 µM (active); in the assay with C33A, 10 µM (active). Moreover, the Potency is 10 µM (active) in the assay with CASKI, 3.16 µM (active) in the assay on Es-2, 2.82 µM (active) in the assay with HeLa and 3.55 µM (active) with Hek293T.
